We go through 8 compounds from PubChem BioAssay (NCI).

Some test systems named below: SR leukemia; RPMI-8226 leukemia; OVCAR-8 ovarian; OVCAR-5 ovarian; OVCAR-4 ovarian; SK-OV-3 ovarian; IGROV1 ovarian; OVCAR-3 ovarian; HS 578T breast; NCI/ADR-RES ovarian; T-47D breast; BT-549 breast; MDA-MB-435 melanoma; SW-620 colon; MCF7 breast; HCT-116 colon; HCC-2998 colon; KM12 colon.
Common to all, as to assay: NCI-60 one-dose screen, 48 h (100 = growth as untreated, 0 = no growth, -100 = all killed)
Details in all cases: 10 µM unless noted

This is part of a sample that, as a whole, favours compounds with a hit. Of some 83,000 tested, about 20% had one in any assay.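 In brief: 96-well plates, 48 h treatment, single concentration, percent growth endpoint.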 Values without a mark were called inactive. The source made the active and inactive calls. Rule for the calls: active = growth percent below 10; inactive = the rest.

With `CCOC(=O)C1OC1(c1ccccc1)c1ccccc1` (centres undefined), the growth is 108% in the experiment on SR leukemia; 95.6% in the experiment with RPMI-8226 leukemia; 99.6% in the experiment with OVCAR-8 ovarian; 99.6% in the experiment on OVCAR-5 ovarian; 121% in the experiment with OVCAR-4 ovarian; 112% with SK-OV-3 ovarian. For the same compound, the growth was 99.6% with IGROV1 ovarian; 106% in the experiment with OVCAR-3 ovarian; 114% with HS 578T breast; 105% with NCI/ADR-RES ovarian; 110% with T-47D breast; 110% with BT-549 breast. In addition, the growth in the experiment with MDA-MB-435 melanoma is 104%; in the experiment on SW-620 colon it was 105%; in the experiment on MCF7 breast, 105%; in the experiment with HCT-116 colon, 107%; in the experiment with HCC-2998 colon it was 117%; in the experiment with KM12 colon, 94.3%.

For the compound `O=C(NC(Cc1cn(Cc2ccccc2)cn1)C(=O)O)OCC1c2ccccc2-c2ccccc21` (centres undefined), the growth in the experiment with SR leukemia was 85.1%; in the experiment on RPMI-8226 leukemia it was 114%; with OVCAR-8 ovarian, 103%; with OVCAR-5 ovarian it was 105%; in the experiment on OVCAR-4 ovarian it was 106%; in the experiment on SK-OV-3 ovarian it was 109%. The growth was 105% with IGROV1 ovarian; 105% in the experiment with OVCAR-3 ovarian; 98% with HS 578T breast; 104% in the experiment with NCI/ADR-RES ovarian; 112% in the experiment on T-47D breast; 97.2% with BT-549 breast. In addition, the growth is 113% in the experiment on MDA-MB-435 melanoma; 104% in the experiment on SW-620 colon; 104% in the experiment with MCF7 breast; 90.8% in the experiment on HCT-116 colon; 113% in the experiment on HCC-2998 colon; 101% in the experiment with KM12 colon.

For `Cc1cc(N2CCN(C)CC2)nc(N(CCNc2ccnc3cc(Cl)ccc23)Cc2ccco2)n1`, the growth with SR leukemia is -22.1% (active); in the experiment with RPMI-8226 leukemia, -3.89% (active); in the experiment with OVCAR-8 ovarian, 65.8%; with OVCAR-5 ovarian, 73.3%; in the experiment on OVCAR-4 ovarian, 55.7%; in the experiment with SK-OV-3 ovarian, 91.5%. Besides, the growth in the experiment with IGROV1 ovarian is 18.5%; in the experiment with OVCAR-3 ovarian it was 3.21% (active); in the experiment on HS 578T breast it was 68.7%; in the experiment on NCI/ADR-RES ovarian it was 38.7%; with T-47D breast, 40.4%; with BT-549 breast, 31.1%. For the same compound, the growth in the experiment on MDA-MB-435 melanoma was -39.8% (active); in the experiment on SW-620 colon, 38.2%; with MCF7 breast, 17.1%; with HCT-116 colon it was 17.1%; in the experiment on HCC-2998 colon it was 92.7%; in the experiment on KM12 colon, 34.2%.

`Cc1csc(Nc2nc(-c3ccc(Cl)cc3)nc(C(Cl)(Cl)Cl)n2)n1`: the growth in the experiment on SR leukemia is 57%; in the experiment on RPMI-8226 leukemia it was 76.7%; with OVCAR-8 ovarian, 89.9%; in the experiment on OVCAR-5 ovarian, 99%; in the experiment on OVCAR-4 ovarian, 95.5%; with SK-OV-3 ovarian, 94.1%. The growth was 102% with IGROV1 ovarian; 67% in the experiment on OVCAR-3 ovarian; 101% with HS 578T breast; 91.3% in the experiment on NCI/ADR-RES ovarian; 61.6% in the experiment with T-47D breast; 97.1% in the experiment on BT-549 breast. For the same compound, the growth was 89.3% in the experiment on MDA-MB-435 melanoma; 78.6% in the experiment with SW-620 colon; 59.4% in the experiment with MCF7 breast; 79.1% with HCT-116 colon; 70% in the experiment with HCC-2998 colon; 79.6% with KM12 colon.

Regarding `COC(=O)[C@]12CC[C@@H](C)[C@H](C)[C@@H]1C1=CC[C@@H]3[C@@]4(C)C[C@@H](O)OC[C@](C)(C=O)C4C(=O)C[C@@]3(C)[C@]1(C)CC2` (some centres undefined), the growth in the experiment with SR leukemia is -14.3% (active); in the experiment with RPMI-8226 leukemia, -19.3% (active); in the experiment with OVCAR-8 ovarian, -4.45% (active); in the experiment with OVCAR-5 ovarian it was -10.5% (active); in the experiment with OVCAR-4 ovarian it was 18.5%; in the experiment on SK-OV-3 ovarian it was -0.332% (active). Besides, the growth is 14.7% with IGROV1 ovarian; -12% (active) in the experiment with OVCAR-3 ovarian; 16.8% with HS 578T breast; 10.9% in the experiment with NCI/ADR-RES ovarian; -4.48% (active) in the experiment on T-47D breast; -10.1% (active) with BT-549 breast. In addition, the growth is 2.15% (active) with MDA-MB-435 melanoma; 17% in the experiment on SW-620 colon; 6.16% (active) in the experiment on MCF7 breast; -44.4% (active) in the experiment on HCT-116 colon; 6.06% (active) with HCC-2998 colon; 6.15% (active) with KM12 colon.

Turning to `CC(C)(C)c1ccc(OP(=S)(N/N=C/c2ccccc2O)Oc2ccc(C(C)(C)C)cc2)cc1`, the growth was 61.6% in the experiment with SR leukemia; 45.8% in the experiment with RPMI-8226 leukemia; 82.8% in the experiment on OVCAR-8 ovarian; 91.6% in the experiment with OVCAR-5 ovarian; 65.1% with OVCAR-4 ovarian; 65.2% with SK-OV-3 ovarian. Moreover, the growth in the experiment on IGROV1 ovarian is 63.5%; in the experiment on OVCAR-3 ovarian, 47.5%; in the experiment on HS 578T breast, 94.5%; with NCI/ADR-RES ovarian, 87.8%; in the experiment on T-47D breast, 70.2%; with BT-549 breast it was 89.5%. Moreover, the growth in the experiment on MDA-MB-435 melanoma is 72%; with SW-620 colon it was 77.7%; with MCF7 breast, 53.8%; in the experiment with HCT-116 colon, 42.9%; with HCC-2998 colon, 86.2%; in the experiment on KM12 colon it was 67.2%.

With `CN1CCN(c2ccc3nc(-c4[nH]ncc4Nc4ncnc5[nH]ccc45)[nH]c3c2)CC1`, the growth with SR leukemia was -6.78% (active); in the experiment on RPMI-8226 leukemia, 101%; in the experiment with OVCAR-8 ovarian, 7.18% (active); in the experiment with OVCAR-5 ovarian it was 6.49% (active); in the experiment on OVCAR-4 ovarian, -10.9% (active); in the experiment with SK-OV-3 ovarian it was 12.6%. The growth with IGROV1 ovarian was 0.386% (active); in the experiment on OVCAR-3 ovarian it was -0.64% (active); in the experiment on HS 578T breast, 15.8%; in the experiment with NCI/ADR-RES ovarian, 80.4%; with T-47D breast, -3.09% (active); in the experiment with BT-549 breast it was -41.9% (active). The growth was 0.107% (active) in the experiment on MDA-MB-435 melanoma; 3.78% (active) in the experiment on SW-620 colon; 3.28% (active) with MCF7 breast; 2.16% (active) in the experiment on HCT-116 colon; -23.2% (active) in the experiment on HCC-2998 colon; 10.2% with KM12 colon.

With `CN(C)c1ccc(N=C2C=CC(=O)C=C2)cc1`, the growth is 25.9% in the experiment with SR leukemia; 61.1% with RPMI-8226 leukemia; 81.7% with OVCAR-8 ovarian; 120% in the experiment with OVCAR-5 ovarian; 70.4% in the experiment on OVCAR-4 ovarian; 99.7% in the experiment with SK-OV-3 ovarian. The growth in the experiment on IGROV1 ovarian was 96.5%; with OVCAR-3 ovarian it was -14.8% (active); in the experiment on HS 578T breast it was 72.5%; in the experiment with NCI/ADR-RES ovarian it was 90.8%; in the experiment on T-47D breast, 60.6%; with BT-549 breast it was 31.3%. For the same compound, the growth with MDA-MB-435 melanoma was 74.5%; in the experiment with SW-620 colon it was 96.3%; with MCF7 breast, 72.3%; in the experiment with HCT-116 colon, 74.3%; in the experiment with HCC-2998 colon, 94.3%; with KM12 colon it was 97.1%.
